# The whole screen tested about 330,000 compounds, of which about 4,600 (1.4%) were called active. The sample holds actives, similar compounds and a random draw of the others, so the mix is not that of the screen. Unmarked numbers belong to inactive results.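 The calls were made as follows: active = inhibition of 40% or more at the single tested concentration; inactive = the rest.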
# Test: wild-type TIM10 yeast growth inhibition – luminescence, uHTS, counter-screen for tim10-1 yeast inhibitor project, primary screen (AID 463195);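 also: wild-type TIM10 isogenic control strain grown at permissive 25 °C; 0% = DMSO yeast wells and 100% = minimal medium wells without yeast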
# Conditions: S. cerevisiae TIM10 strain growth, BacTiter-Glo luminescence, 24 h; at 10 µM; active compounds read high
row,Structure (SMILES),inhibition
1,COc1nc(NC2CCCCC2)nc(N2CCCCCC2)n1,40% (active)
2,CCOC(=O)c1cnc(SCc2nc(N)nc(Nc3ccc(OC)cc3)n2)nc1N,15.4%
3,Cc1nn(C(=O)c2ccoc2C)c(N)c1-c1ccccc1,-12.3%
4,O=C(Cc1ccccc1)NC(=S)Nc1ccc(N2CCCCC2)cc1,40.2% (active)
5,CCc1ccc(NC(=O)NC(C)c2ccc3c(c2)OCO3)cc1 (stereo unspecified),6.53%
6,N/C(Cc1ccc([N+](=O)[O-])cc1)=N\OC(=O)COc1ccc2ccccc2c1,44.4% (active)
7,Cc1cc(N/N=C\c2ccc(Br)cc2)nc(-n2nc(C)cc2C)n1,28.7%
8,Cc1ccccc1OCC(=O)Nc1ccc(S(=O)(=O)N2CCOCC2)cc1,18.7%
9,CCOc1ccc(S(=O)(=O)NCCC(=O)N2CCCCCCC2)cc1,-3.91%
10,CCCC(=O)n1nc(NCc2ccc(OC)cc2)nc1NCc1ccc(OC)cc1,-4.33%
11,COc1ccc2oc(=O)cc(CN3CCOCC3)c2c1,-8.83%
12,COc1ccccc1Nc1nc(N)nc(CSC(=S)N2CCOCC2)n1,31.8%
13,CC(C)CCn1cnc2c1c(=O)n(CC(=O)NC(N)=O)c(=O)n2Cc1ccccc1,2.63%
14,Cn1c(-c2sc3cc(C(F)(F)F)cnc3c2-c2ccccc2)n[nH]c1=S,-3.83%
15,CCOC(=O)C1CCCN(C(=O)c2ccc(CS(=O)(=O)c3ccc(Br)cc3)o2)C1 (stereo unspecified),4.19%
16,O=C(Nc1ccc(Br)cn1)c1ccc([N+](=O)[O-])o1,57.3% (active)
17,CCC(C)(C)n1nnnc1CN1CCN(c2nc3ccc(C)cc3cc2C#N)CC1,41.5% (active)
18,O=[N+]([O-])c1ccccc1/C=C/CN1CCCC(CO)C1 (stereo unspecified),-25%
19,O=C(/C=C/c1cccs1)c1cc(Cl)ccc1OC(=O)N1CCOCC1,52.9% (active)
20,COCCn1c(C)cc(C(=O)COC(=O)/C=C/c2cccc(OC)c2)c1C,17.6%
21,C[C@@H]1CC[C@@]2(OC1)O[C@H]1C[C@H]3[C@@H]4CC=C5C[C@@H](O)[C@H](O)C[C@]5(C)C4CC[C@]3(C)[C@H]1[C@@H]2C (stereo partly specified),-10.1%
22,Cc1ccc(C(=O)OCC(=O)NCc2cc(C)c(O)c(C)c2)cc1S(=O)(=O)N1CCCCC1,0.371%
23,CN(C)CCc1c[nH]c2ccc(Cn3cncn3)cc12,5.24%
24,O=C(CN1CCN(C(=O)C2CCCO2)CC1)Nc1c(Cl)cccc1Cl (stereo unspecified),-3.56%

row,Structure (SMILES),inhibition
1,Cc1cc(C)cc(NS(=O)(=O)Cc2ccccc2)c1,-1.77%
2,COc1cc(NC(=O)c2cccs2)ccc1NC(=O)c1ccccc1Cl,40.9% (active)
3,COc1ccc(C(=O)COC(=O)c2ccc([N+](=O)[O-])s2)cc1OC,60.6% (active)
4,O=C(NCCCCc1ccccc1)C1CC(c2ccc([N+](=O)[O-])cc2)=NO1 (stereo unspecified),-15.3%
5,O=C(O)c1cccc2c1C(=O)N(C1CCCCC1)C2,17.6%
6,O=C(Nc1ccncc1)Nc1ccc(F)cc1,-4.69%
7,COc1ccc2[nH]cc(CCN3C(=O)c4ccc(C(=O)O)cc4C3=O)c2c1,-1.99%
8,CCOC(=O)c1cc(C(=O)Nc2ccc(S(=O)(=O)Nc3ccc(OC)cc3)cc2)nn1C,8.95%
9,CCOc1ccc(-n2c(SCC(=O)Nc3cc(C(=O)O)ccc3Cl)nc3ccccc3c2=O)cc1,22.7%
10,Cc1cc(N=Nc2ccc3ccccc3c2)ccc1O,74.2% (active)
11,CCSC1=C(C#N)C(=O)n2c1cc1c2CCCC1,63% (active)
12,C[C@@H](NC(=O)OC(C)(C)C)c1nnc(S(=O)(=O)Cc2ccccc2)o1,40.3% (active)
13,O=C(Nc1cccc(Cl)c1)C1CCCN(c2cnccn2)C1 (stereo unspecified),42.8% (active)
14,S=C(Nc1ccc(Br)cc1)NC1CCN(Cc2ccccc2)CC1,-24.3%
15,COc1ccccc1OCCC(=O)OCC(=O)NCc1ccccc1,9.81%
16,COC(=O)c1sccc1NC(=O)COc1ccc(Cl)cc1,12.6%
17,O=C(/C=C/c1cc2c(cc1Br)OCO2)NCc1ccc(Cl)cc1,-5.07%
18,Cc1ccc(NC(=O)Nc2nnc(-c3ccncc3)s2)cc1,5.77%
19,O=C(CSc1ncn[nH]1)N/N=C/c1ccc(F)cc1,-3.76%
20,Cc1ccc(Nc2nc(CSc3nnc(-c4ccncc4)n3-c3ccccc3C)cs2)cc1,19.6%
21,CCNC(=S)N(CCc1c(C)[nH]c2ccc(C)cc12)Cc1ccco1,41.2% (active)
22,CC1=C(C)CC(C(=O)NNC(=O)c2csc3c2CCC(C(C)(C)C)C3)C(C(=O)O)C1 (stereo unspecified),5.91%
23,CC(Oc1cccc(NC(=O)c2cccs2)c1)C(=O)c1ccccc1 (stereo unspecified),8.87%
24,O=C(Nc1nnc(CCOCCOCCc2nnc(NC(=O)c3ccco3)s2)s1)c1ccco1,-7.13%

row,Structure (SMILES),inhibition
1,Cc1cc(C)c(CN2CCN(C(=O)Cn3ccc(NC(=O)OCc4ccccc4)nc3=O)CC2)c(C)c1,14.5%
2,O=[N+]([O-])c1ccccc1/C=C/CN1CCC(O)CC1,-13.6%
3,Cc1ccc(S(=O)(=O)N(C)CC(=O)NCCc2c[nH]c3ccccc23)cc1,-8.68%
4,Cc1cc(C)cc(NC(=S)NCCc2c[nH]c3ccccc23)c1,40.6% (active)
5,C/C(=N\Nc1cccc(C(=O)O)c1)c1ccc2c(c1)Nc1ccccc1S2,10.7%
6,Cc1nn(-c2ncc(C(F)(F)F)cc2Cl)c(=O)n1-c1ccccc1,10.6%
7,Cc1ccc(N(CC(O)CN2CCCC2)S(=O)(=O)c2ccccc2)cc1 (stereo unspecified),-2.21%
8,CC(=O)Cc1nsc(NC(=O)c2ccc(COc3ccc(C)cc3)o2)n1,20.8%
9,CCOC(=O)c1c(NC(=O)CNC2CCCc3ccccc32)sc(C(N)=O)c1C (stereo unspecified),-2.7%
10,O=C(O)CSc1ccc(S(=O)(=O)N2CCCC2)cn1,8.26%
11,Clc1cccc(-c2nc(NCC3CCCO3)c3ccccc3n2)c1 (stereo unspecified),26.8%
12,O=C(Nc1ccc(O)cc1)c1ccc(NC(=O)c2ccco2)cc1,-7.64%
13,C/C(Cc1ccccc1)=N\NC(=O)CNC(=O)c1ccccc1Cl,-5.47%
14,O=C(COC(=O)c1cc([N+](=O)[O-])ccc1NCc1ccccc1)NC1CCCCC1,-9.16%
15,Cc1ccc(SCC(=O)NNC(=O)c2ccc(S(C)(=O)=O)cc2)cc1,2.08%
16,CSC1=NCCN1C(=O)Cc1cccc2ccccc12,4.36%
17,COc1ccc(NC(=O)C2COc3ccccc3O2)cc1 (stereo unspecified),-1.21%
18,COc1ccc(Nc2cc(=O)oc3ccccc23)cc1,-15.1%
19,COCCn1c(CN2CCC(Cc3ccccc3)CC2)nc2c1c(=O)n(C)c(=O)n2C,-0.058%
20,CC1CCCN(c2ccc(C(=O)NCCc3ccccc3)cn2)C1 (stereo unspecified),20.8%
21,Cc1cccc(C(=O)NCC(=O)OCC(=O)N(C)CC(=O)Nc2ccccc2Cl)c1,-5.14%
22,O=c1[nH]cnc2c1c(-c1ccccc1)cn2-c1ccc(F)cc1,42.6% (active)
23,Cc1nn(Cc2ccccc2)c(C)c1C(=O)N1CCN(CC(=O)Nc2ccccc2Cl)CC1,16.3%
24,CCO/C=C1\C(=O)N(c2ccc(OCC)cc2)C(=O)c2ccccc21,1.43%

row,Structure (SMILES),inhibition
1,COc1ccc(CCNCC(O)Cn2ccc3ccccc32)cc1OC (stereo unspecified),-8.76%
2,CCN(C(=O)COC(=O)CCOc1cccc(C)c1)c1c(N)n(Cc2ccccc2)c(=O)[nH]c1=O,-2.83%
3,CCOC(=O)c1ccc2[nH]c3c(c2c1)CCCC3NC=O (stereo unspecified),16.6%
4,COc1cc2c(cc1NC(=O)COC(=O)/C=C/c1ccccc1)oc1ccccc12,-21.9%
5,CC(C)[C@@H](C(=O)O)N(Cc1cccc(CN([C@H](C(=O)O)C(C)C)S(C)(=O)=O)c1)S(C)(=O)=O,10.1%
6,O=C(CSCc1ccccc1)Nc1ccccc1,-3.8%
7,COc1ccccc1N1CCN(S(=O)(=O)c2ccc3c(c2)NC(=O)CS3)CC1,12.3%
8,CCc1ccc(S(=O)(=O)N/N=C\c2ccc([N+](=O)[O-])o2)cc1,14.1%
9,O=C(CSc1ccc(-c2ccc(Br)cc2)nn1)NCC1CCCO1 (stereo unspecified),15.2%
10,O=C(COC(=O)c1ccc(Br)o1)NC12CC3CC(CC(C3)C1)C2,25.9%
11,O=C(CCC(=O)N1CCN(S(=O)(=O)c2ccccc2)CC1)NC1CCCc2ccccc21 (stereo unspecified),8.6%
12,O=C(Nc1ccccc1F)c1ccccc1-c1ccc(C(F)(F)F)cc1,9.5%
13,O=[N+]([O-])c1cc(C(F)(F)F)ccc1NCCc1ccncc1,6.18%
14,C=CCNC(=O)COC(=O)CNC(=O)c1cc(Cl)cc([N+](=O)[O-])c1,-0.359%
15,C=C(C)c1cccc(C(C)(C)NC(=O)N2CCN(c3ncccn3)CC2)c1,3.72%
16,CCOc1ccc(/C(O)=C2\C(=O)C(=O)N(c3ccc(OC)cc3)C2c2ccccc2[N+](=O)[O-])cc1 (stereo unspecified),23.4%
17,Cc1ccnc(SCC(=O)Nc2cccc(S(=O)(=O)N3CCOCC3)c2)n1,-2.35%
18,O=Cc1c(N2CCN(c3cccc(Cl)c3)CC2)nc2ccccn2c1=O,40.1% (active)
19,CCC(CC)C(=O)Nc1c2c(nn1-c1ccc(C)cc1)CS(=O)(=O)C2,4.97%
20,CC(C)c1ccc(NC(=S)NC2CC3C=CC2C3)cc1 (stereo unspecified),41.7% (active)
21,CC(=O)c1c(OCC(=O)N(C)C2CCCCC2)ccc2c(C)cc(=O)oc12,5.61%
22,CC(=O)OCC(COC(C)=O)OC(C)=O,5.8%
23,NS(=O)(=O)c1ccc(NC(=S)NC(=O)c2cccc(Br)c2)cc1,19.3%
24,Cc1ccccc1S(=O)(=O)Cc1ccc(C(=O)NCCN2CCCCC2C)o1 (stereo unspecified),-4.28%
